Compound activity from PubChem.
NCOA2 inhibitor – inhibition of GAL4-SRC2 driven luciferase reporter, primary screen, SRC2 inhibitor project, cell-based, luminescence | AID 651957, 2012 | hit rate 0.17% among 370,000 | Nuclear receptor coactivator 2 (Homo sapiens), Q15596 | inhibition, % at 9 µM | HEK293 GAL4-SRC2 luciferase reporter;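 active means inhibition above the mean inhibition of all tested compounds plus 3 SD, set per campaign, cut at about 52% in these data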;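 further: 0% = DMSO treated cells and 100% = cells given Gossypol at 36 µM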
SRC1 inh – SRC1 coactivator transcriptional activity inhibitors, primary screen, cell-based, luminescence. Nuclear receptor coactivator 1 (Homo sapiens), Q15788. HEK293 GAL4-SRC1 luciferase reporter. inhibition, % at 3.6 µM. hit rate 0.12% among 360,000;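 active means inhibition above the campaign mean plus 3 SD, with each screening campaign given its own cutoff, cut at about 60% in these data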;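 further: 0% = DMSO treated cells and 100% = gossypol at 36 µM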
LRH-1 inv ag – LRH-1 (NR5A2) inverse agonists, primary screen, cell-based, luminescence, HEK293T, StAR-luciferase reporter | LRH-1 transfected, 24 h | AID 602396, 2012 | hit rate 0.13% among 360,000 | inhibition, % at 3.6 µM;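 active means inhibition above the mean inhibition of all tested compounds plus 3 SD, cut at about 73% in these data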;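 further: 0% = DMSO wells and 100% = reporter-only cells lacking LRH-1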
SRC3 inh – SRC3 coactivator transcriptional activity inhibitors, primary screen, cell-based, luminescence | HEK293 GAL4-SRC3 luciferase reporter | inhibition, % at 3.6 µM | hit rate 0.17% among 360,000;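 active means inhibition above a per-campaign cutoff, the mean of all compounds plus 3 SD, cut at about 60% in these data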;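 further: 0% = DMSO-treated cells and 100% = gossypol-treated cells at 36 µM; higher means less SRC3-driven luciferase light from the GAL4 reporter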
NR2F2 inh – NR2F2 transcriptional activity inhibitors, primary screen, cell-based, luciferase reporter, HEK293T, luminescence | COUP transcription factor 2 (Homo sapiens), P24468 | HEK293T NGFI-A luciferase reporter | inhibition, % at 8.6 µM | hit rate 0.7% among 370,000 | AID 686940, 2013;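 active means inhibition above a per-plate cutoff, mean inhibition of test wells between control levels plus 3 SD, cut at about 38% in these data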;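 further: cells cotransfected with COUP-TFII expression vector driving the NGFI-A reporter; 0% = median of COUP-TF2 test wells and 100% = reporter-only cells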
GalR3 antag – GalR3 antagonists in HEK293 cells, primary screen, cell-based, fluorescence readout | AID 651719, 2012 | HEK293 GalR3-CNG cAMP membrane potential fluorescence; galR3 body fused to GalR1 C-terminus | hit rate 0.44% among 360,000 | Galanin receptor type 3 (Homo sapiens), O60755 | inhibition, % at 3 µM;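 active means inhibition above the screen-wide average plus 3 SD, cut at about 13% in these data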;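 further: forskolin and galanin both at EC90 stimulate the cells; cAMP rise reported by CNG channel membrane potential dye signal; 0% = forskolin plus galanin with DMSO and 100% = forskolin alone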
GalR3 antag conf – GalR3 antagonist hit confirmation, cell-based, fluorescence, triplicate; shares compounds with GalR3 antag; HEK293 GalR3 CNG cAMP biosensor, membrane potential fluorescence; galR3 fused to GalR1 carboxy tail; challenged with forskolin and galanin at EC90; inhibition, % at 3 µM; hit rate 59% among 1,600; AID 652245, 2013;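 active means inhibition above the primary screen's cutoff, the mean inhibition of all screened compounds plus 3 SD, cut at about 13% in these data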;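 further: 0% = forskolin plus galanin and 100% = forskolin alone with DMSO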
HEK-CNG parental – nonspecific cAMP agonists in parental HEK-CNG cells, counter-screen for GalR3 antagonist project, cell-based, fluorescence, high throughput. activation, % at 3 µM. hit rate 10% among 1,600. HEK293-CNG parental cells, cAMP membrane potential fluorescence; normalised: DMSO wells 0%, forskolin wells 100%. shares compounds with GalR3 antag; in the data active means activation above about 1.3%
Active calls of the source: *; / = not tested or not shown; ! = not active in a repeat. An excerpt weighted towards active compounds, which were near 1.1% of everything screened.

SMILES | NCOA2 inhibitor | SRC1 inh | LRH-1 inv ag | SRC3 inh | NR2F2 inh | GalR3 antag | GalR3 antag conf | HEK-CNG parental
O=C(O)CC12CC3CC(C1)CC(n1ncc(NCc4ccco4)c(Cl)c1=O)(C3)C2 | 11 | -10 | -7 | -8 | 1 | 15* | 11 | 0
CC(=O)Nc1ccc(S(=O)(=O)N2CCN=C2SCc2cccc(C)c2)cc1 | 0 | -12 | 8 | -21 | 7 | -1 | / | /
Cc1[nH]nc2c1C(c1ccc3c(c1)OCO3)N(Cc1ccccc1)C2=O (stereo not drawn) | -17 | / | / | / | -20 | -6 | / | /
CC(C)c1[nH]nc2c1C(c1ccc(F)cc1)N(Cc1ccccc1)C2=O (stereo not drawn) | 0 | / | / | / | 15 | -6 | / | /
O=C(NCC1CCN(Cc2ccccc2F)CC1)C1CCCN(c2ncnc3c2nc2n3CCCCC2)C1 (stereo not drawn) | -5 | -13 | -4 | -14 | 16 | 15* | / | /
CN(Cc1ccccc1)S(=O)(=O)c1cccc(C(=O)OCc2ccc(Oc3ccccc3)cc2)c1 | -10 | / | / | / | 4 | / | / | /
CCOC(=O)N(C)[C@H]1C[C@H]2c3cc(-c4ccccc4C)ccc3CCN2C[C@H]1[C@H](C)O | 25 | / | / | / | 61* | 95* | 2 | 0
Cc1cc(=O)[nH]c(N/N=C/c2ccc(Cl)c([N+](=O)[O-])c2)n1 | -15 | 4 | 20 | 5 | 14 | 14* | 2 | 0
Cc1nnc(NC(=O)CSc2ncnc3c2cnn3-c2ccccc2C)s1 | -26 | -14 | -12 | 9 | 10 | 2 | / | /
Cc1ccc(S(=O)(=O)N2CCN(CCO)CC2)cc1-c1nnc2c3ccccc3c(C)nn12 | -1 | 4 | -4 | -5 | 5 | 30* | 43* | 2.9*
COc1ccc(Cn2cc(CN3[C@H](CC(C)C)COc4cc(Br)ccc4S3(=O)=O)nn2)cc1 | 7 | / | / | / | -12 | / | / | /
CCc1c(-c2ccc(Cl)cc2)ncn1CCc1ccccc1OC | -63 | / | / | / | -20 | -8 | / | /
Nc1ncnc2c1ncn2[C@@H]1O[C@H](C(=O)N[C@@H](CO)c2ccccc2)[C@@H](O)[C@H]1O | 9 | 13 | 13 | 15 | -27 | -6 | / | /
CCCCCCCCN1C(=O)[C@@H](CC(=O)NCCCN2CCCC2=O)C[C@@]2(C(=O)OC)C1=C[C@H](C(C)(C)C)O[C@@H]2C | -4 | / | / | / | 9 | -7 | / | /
C(=NNc1ccc2ccccc2n1)c1ccccn1 | -20 | 72* | 80* | 68* | -45 | -6 | / | /
CN(Cc1cnc2nc(N)nc(N)c2n1)c1ccc(C(=O)N[C@@H](CCC(=O)O)C(=O)O)cc1 | 11 | 68*! | 41 | 61 | 26 | -2 | / | /
CCN(CC)S(=O)(=O)c1ccc(O)c(NC(=O)c2ccc(N3CCOCC3)c([N+](=O)[O-])c2)c1 | -19 | 16 | -4 | -9 | 3 | 23* | 11 | 0
COc1ccc(-c2nn3c(C4CCCCC4)nnc3s2)cc1OC | -41 | -20 | 35 | -17 | -20 | 17* | 24* | 1
COc1cc(NC(=O)c2[nH]c(C)c(C(C)=O)c2C)c(OC)cc1Cl | / | / | / | / | -23 | / | / | /
O=C(NCc1ccc(Cl)cc1)C(=O)c1cn(CC(=O)N2CCOCC2)c2ccccc12 | 1 | 9 | 1 | -2 | -10 | 19* | 4 | 0
Cc1ccc(C)c(NC(=O)C2CCCN2S(=O)(=O)c2cccc3cccnc23)c1 (stereo not drawn) | -7 | / | / | / | 17 | / | / | /
COCC(COS(N)(=O)=O)Cc1ccccc1 (stereo not drawn) | -9 | -5 | 2 | -12 | 10 | / | -3 | 0
